# Assay results from PubChem BioAssay.
# The other results are listed elsewhere or left out. Results filed as inconclusive are left out. The source made the active and inactive calls.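 How the source made its calls, unless noted: active means thallium entry rate above the same plate's blocked-transporter control wells by more than 3 SD; inconclusive means the two repeat wells disagree; inactive means the rest.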
# Experiments:
# [1] = target: Solute carrier family 12 member 5 (Homo sapiens) (UniProt Q9H2X9); test: retest of KCC2 transport modulators without sodium – cell-based, HEK293 KCC2, thallium flux, secondary assay, confirmation (AID 1713;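 active means thallium flux slope above the same plate's solvent-only control mean plus 3 SD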); details: FluoZin2 fluorescence, at 10 µM, stronger effect = higher value
# [2] = PubChem AID 1714; details: HEK293-KCC2 + bumetanide/ouabain, thallium flux FluoZin2; at 10 µM; stronger effect = higher value;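 further: raw slope of fluorescence over initial fluorescence between 10 and 20 s after thallium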
# [3] = target: Solute carrier family 12 member 5 (Homo sapiens) (UniProt Q9H2X9); test: retest of KCC2 transport modulation, ouabain-free – cell-based, HEK293 KCC2, thallium flux, FluoZin2, secondary assay 2, confirmation (AID 1715;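 active means thallium flux slope more than 3 SD above or below the plate's solvent-only control mean, mostly below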;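 further: raw slope with 0.1% DMSO as baseline and bumetanide as block control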); details: HEK293-KCC2, thallium flux FluoZin2 fluorescence; at 10 µM; actives lie on both sides; F/F0 rise rate, 10–20 s post-thallium
# [4] = compound effects on native HEK Tl+ uptake – HEK cells, counterscreen 1, counter-screen for KCC2 modulator project, confirmation (AID 1716;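 active means thallium flux rate significantly above the same plate's solvent-only control wells, beyond their mean plus 3 SD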); details: HEK293 parental cells, thallium flux FluoZin2, ouabain; at 10 µM; baseline-ratio fluorescence slope, 10–20 s after thallium
# [5] = target: Solute carrier family 12 member 5 (Homo sapiens) (UniProt Q9H2X9); test: modulation of KCC2 thallium flux in HEK cells – cell-based, ouabain, retest, confirmation (AID 1717;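 active means thallium flux slope beyond 3 SD from same-plate DMSO control mean in most replicates, usually higher, sometimes lower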;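 further: slope of initial-normalized fluorescence between seconds 10 and 20 after thallium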); details: HEK293-KCC2, thallium flux FluoZin2 fluorescence, at 10 µM, bidirectional: low = inhibitor, high = activator
# [6] = native HEK Tl+ uptake effects, second counter-screen – HEK cells, counterscreen 2, counter-screen for KCC2 modulator project, confirmation (AID 1718;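 active means thallium flux slope above the same plate's solvent-control mean plus 3 SD in both duplicate wells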;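 further: run without ouabain in cells lacking the KCC2 cotransporter; slope of fluorescence scaled to its starting value between 10 and 20 s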); details: HEK293 parental, thallium flux FluoZin-2 fluorescence slope; at 10 µM
# [7] = inhibitors of TNFa-induced NFkB p65 translocation, primary screen, imaging, HUVEC, MLSMR starter and 10KST1 sets (AID 438;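 active means inhibition above 20% together with a positive visual image hit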;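 further: compound added about 3h40 before a 20 min TNFalpha stimulation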;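 on inhibition: signal is the nuclear over cytoplasmic p65 intensity ratio per well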); details: HUVEC TNFa-induced p65 nuclear translocation; cell count: measured here: nuclei count (cytotoxicity indicator), at 2.08 µM; inhibition: at 2 µM, stronger effect = higher value, 0% TNFa-plus-vehicle, 100% no-TNFa wells
# [8] = reduction of polyQ htt aggregates in cells – imaging, exon1htt(103Q)mCFP cells, high-content imaging, primary screen (AID 483;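 active means visual image review flags a hit and inhibition of aggregation exceeds 20%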;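 further: compound exposure lasted 3 days before fixation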;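 on nuclei count: percent of the per-plate median nuclei count of sample wells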); details: exon1htt(103Q)mCFP cell line, aggregate imaging, at 2 µM; inhibition of aggregation: stronger effect = higher value; nuclei count: measured here: cell count, toxicity
# [9] = endothelial E-selectin expression blockers – imaging, HUVEC, immunofluorescence, MLSMR starter and 10KST1 sets, primary screen (AID 487;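 active means visually confirmed hit in the image check and inhibition above 20%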;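 on inhibition: signal is fraction of cell area covered by stained E-selectin grains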;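 on nuclei count: 100% = median nuclei count of all wells on the same plate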); details: HUVEC TNFalpha-induced E-selectin immunofluorescence imaging, at 2 µM; inhibition: stronger effect = higher value; nuclei count: measured here: cell number, toxicity
# [10] = Primary imaging screen for DUSP6 inhibitors that restore phospho-Erk in transfected HeLa cells, chemical complementation (AID 609;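 active means compounds giving at least 50% inhibition in the cell-based MKP-3 phosphatase rescue imaging test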;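 on inhibition: phospho-Erk level distribution per well compared with pooled transfected vehicle control wells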); details: HeLa MKP-3 transfected, phospho-Erk imaging KS statistic, at 10 µM, cells stimulated with TPA for 15 min
# [11] = target: Dual specificity protein phosphatase 6 (Homo sapiens) (UniProt Q16828); test: as above; details: HeLa MKP-3 transfected, phospho-Erk imaging KS statistic; at 10 µM; stronger effect = higher value; cells stimulated with TPA for 15 min
# [12] = target: Voltage-gated potassium channel subunit beta-2 (Rattus norvegicus) (UniProt P62483); test: inhibitors of rat Kvbeta2 reductase activity – biochemical, NADPH fluorescence, primary screen (AID 622;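 active means fluorescence slope higher than the sample average by over 3 SD, cut at about -0.22 in these data, passing the limit was not always enough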;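 further: slope of raw intensity against log time taken from 70 to 1610 s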); details: recombinant KvBeta, 4-cyanobenzaldehyde reduction, at 10 µM, stronger effect = higher value
# [13] = target: Voltage-gated potassium channel subunit beta-2 (Rattus norvegicus) (UniProt P62483); test: enhancers of rat Kvbeta2 NADPH turnover – biochemical, NADPH fluorescence, primary screen (AID 623;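 active means NADPH fluorescence slope more negative than the mean of all samples by about 3 SD, 99.7% confidence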;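 further: fluorescence intensity change per second fitted from 20 to 320 s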); details: Recombinant KvBeta, NADPH fluorescence decrease slope, 10 min; at 10 µM; stronger effect = lower value
# [14] = target: Muscarinic acetylcholine receptor M4 (Homo sapiens) (UniProt P08173); test: M4-linked GIRK flux change, two-sided – cell-based, HEK293 M4/GIRK, thallium flux, BTC-AM, M4 allosteric agonist project, primary screen (AID 625;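 active means fluorescence slope after compound addition differing from the mean of all tested samples at 99.7% confidence, mostly higher but some lower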;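 further: thallium influx through GIRK channels coupled to M4 in HEK293 cells with BTC-AM dye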); details: at 10 µM, actives lie on both sides
# [15] = inhibitors of larval lipid processing in zebrafish, primary screen, whole organism, PED6 fluorescence, gall bladder and intestine (AID 686;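 active means a full or partial loss of lipid-probe fluorescence in the fish gall bladder, intestine or both, judged by eye; inactive means no fluorescence loss, or compound toxic to the fish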;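 further: larvae 5 to 7 days old with five fish per well; signal comes from phospholipase A2 cleavage of quenched PED6 carried via bile; overnight exposure to compound and PED6 before scoring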); details: Zebrafish larvae PED6 lipid processing, fluorescence scoring; screened at 20 µM (by protocol)
# [16] = loss of swimming-algae plug formation – whole organism, Chlamydomonas reinhardtii, WT vs cilia-less mutant, absorbance, 96-well, primary screen (AID 463189;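 active means inhibition at or above 50% relative to wild type and mutant plate controls; inactive means inhibition below 50%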;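 further: 0% = wild type cc124 cells in DMSO and 100% = ciliumless bld1 mutant cells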); details: Chlamydomonas reinhardtii gravitaxis, OD600 absorbance, 2 days; at 10 µM; stronger effect = higher value
# [17] = blockers of RIG-like receptor reporter activation – cell-based, Sendai virus stimulus, luciferase, 10K MLSCN set, TLR/RLR signaling modifier project, primary screen (AID 602276;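 active means inhibition at or above 50% at 10 µM; inactive means inhibition below 50%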;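 further: firefly luciferase from ISG56 promoter only with Renilla not read in this screen; 0% = Sendai virus plus DMSO and 100% = medium plus DMSO without virus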); details: HEK293 RL24 IRF3 luciferase reporter, at 10 µM, stronger effect = higher value
# [18] = TLR3 IRF3 reporter activation blockers – cell-based, poly I:C stimulus, luciferase, 10K MLSCN set, primary screen (AID 602277;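 active means inhibition of the reporter signal at or above 50%; inactive means inhibition below 50%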); details: HEK293-TLR3 RL24 IRF3 luciferase reporter, at 10 µM, stronger effect = higher value
# Solute carrier family 12 member 5 (Homo sapiens), sequence (Q9H2X9 whole entry, looked up): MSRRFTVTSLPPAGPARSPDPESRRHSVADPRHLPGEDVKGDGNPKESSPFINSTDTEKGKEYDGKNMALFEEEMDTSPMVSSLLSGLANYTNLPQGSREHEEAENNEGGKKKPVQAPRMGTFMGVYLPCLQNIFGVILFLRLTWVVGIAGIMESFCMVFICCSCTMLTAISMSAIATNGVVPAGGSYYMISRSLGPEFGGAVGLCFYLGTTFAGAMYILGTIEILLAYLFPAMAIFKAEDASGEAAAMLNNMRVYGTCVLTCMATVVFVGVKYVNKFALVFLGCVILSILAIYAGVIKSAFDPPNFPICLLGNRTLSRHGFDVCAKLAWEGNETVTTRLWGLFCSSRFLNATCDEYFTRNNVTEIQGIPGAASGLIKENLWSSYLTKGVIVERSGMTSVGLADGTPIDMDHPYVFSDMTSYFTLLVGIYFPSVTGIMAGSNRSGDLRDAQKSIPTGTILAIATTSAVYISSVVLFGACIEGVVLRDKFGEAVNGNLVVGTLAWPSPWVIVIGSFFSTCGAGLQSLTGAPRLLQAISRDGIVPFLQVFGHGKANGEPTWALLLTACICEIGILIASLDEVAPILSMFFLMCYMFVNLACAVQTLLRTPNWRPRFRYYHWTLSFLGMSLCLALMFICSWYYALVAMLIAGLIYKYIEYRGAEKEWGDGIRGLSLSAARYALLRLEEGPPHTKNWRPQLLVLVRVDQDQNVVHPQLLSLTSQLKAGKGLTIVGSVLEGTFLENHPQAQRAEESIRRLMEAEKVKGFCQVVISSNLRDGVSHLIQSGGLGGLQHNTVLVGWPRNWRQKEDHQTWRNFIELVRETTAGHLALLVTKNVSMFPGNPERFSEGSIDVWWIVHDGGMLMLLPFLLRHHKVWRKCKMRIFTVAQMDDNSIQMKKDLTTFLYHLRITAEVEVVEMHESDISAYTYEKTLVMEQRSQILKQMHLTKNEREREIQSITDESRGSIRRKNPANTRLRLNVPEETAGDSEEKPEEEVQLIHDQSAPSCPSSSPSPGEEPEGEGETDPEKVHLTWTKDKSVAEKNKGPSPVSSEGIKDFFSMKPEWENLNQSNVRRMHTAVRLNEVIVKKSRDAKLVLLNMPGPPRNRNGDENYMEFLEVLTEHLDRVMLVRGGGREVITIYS
# Voltage-gated potassium channel subunit beta-2 (Rattus norvegicus), sequence (P62483 whole entry, looked up): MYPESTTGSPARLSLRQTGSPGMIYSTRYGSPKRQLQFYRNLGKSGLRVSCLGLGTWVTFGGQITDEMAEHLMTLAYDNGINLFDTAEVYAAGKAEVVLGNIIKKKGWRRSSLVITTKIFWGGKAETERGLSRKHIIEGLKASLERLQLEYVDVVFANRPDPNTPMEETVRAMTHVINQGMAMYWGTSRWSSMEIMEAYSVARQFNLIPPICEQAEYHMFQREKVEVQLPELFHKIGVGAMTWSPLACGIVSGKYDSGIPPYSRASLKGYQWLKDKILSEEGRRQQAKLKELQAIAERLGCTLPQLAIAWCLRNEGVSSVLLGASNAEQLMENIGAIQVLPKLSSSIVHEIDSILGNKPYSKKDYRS
# Muscarinic acetylcholine receptor M4 (Homo sapiens), sequence (P08173 whole entry, looked up): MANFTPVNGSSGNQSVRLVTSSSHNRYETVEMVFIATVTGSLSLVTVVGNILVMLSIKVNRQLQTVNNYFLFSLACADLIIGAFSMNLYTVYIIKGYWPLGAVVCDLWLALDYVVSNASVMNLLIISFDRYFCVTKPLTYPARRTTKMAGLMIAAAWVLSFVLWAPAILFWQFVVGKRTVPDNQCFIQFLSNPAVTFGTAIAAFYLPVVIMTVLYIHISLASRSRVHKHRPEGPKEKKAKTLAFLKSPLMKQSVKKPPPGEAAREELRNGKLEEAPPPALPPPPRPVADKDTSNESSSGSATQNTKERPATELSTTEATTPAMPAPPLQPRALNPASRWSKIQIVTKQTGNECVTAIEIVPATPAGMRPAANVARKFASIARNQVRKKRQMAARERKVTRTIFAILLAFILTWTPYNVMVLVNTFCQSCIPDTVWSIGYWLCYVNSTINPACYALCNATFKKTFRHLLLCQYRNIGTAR
# Dual specificity protein phosphatase 6 (Homo sapiens), sequence (Q16828 whole entry, looked up): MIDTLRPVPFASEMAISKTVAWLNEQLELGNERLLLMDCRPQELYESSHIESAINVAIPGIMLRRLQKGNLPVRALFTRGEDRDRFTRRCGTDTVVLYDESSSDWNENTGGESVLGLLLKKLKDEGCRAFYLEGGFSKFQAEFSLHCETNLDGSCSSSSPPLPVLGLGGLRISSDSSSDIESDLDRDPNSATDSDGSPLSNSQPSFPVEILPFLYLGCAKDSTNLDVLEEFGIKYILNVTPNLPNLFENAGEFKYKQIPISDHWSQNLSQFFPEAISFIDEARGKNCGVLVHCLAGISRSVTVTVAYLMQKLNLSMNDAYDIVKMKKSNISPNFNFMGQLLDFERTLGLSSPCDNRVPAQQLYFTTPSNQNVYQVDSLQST
smiles,measurement,setting,value
O=C(CSCc1ccccc1)N1CCc2ccccc21,normalised thallium flux (F/F0 slope),[1],0.00671 (inactive)
same,normalized thallium flux,[2],0.00485 (inactive)
same,normalized thallium flux,[3],0.027 (inactive)
same,thallium flux rate (normalised fluorescence),[4],0.0071 (inactive)
same,"raw Tl+ flux slope (below DMSO = inhibition, above = activation)",[5],0.0219 (active)
same,thallium flux slope,[6],0.00997 (inactive)
CN(C)CCn1c(=S)[nH]c2ccc(Cl)cc2c1=O,normalised thallium flux (F/F0 slope),[1],0.00617 (inactive)
same,normalized thallium flux,[2],0.0089 (active)
same,normalized thallium flux,[3],0.0337 (inactive)
same,thallium flux rate (normalised fluorescence),[4],0.0128 (active)
same,thallium flux slope,[6],0.0165 (active)
O=C(NNC(=S)NC(=O)c1cn(-c2ccccc2)nc1-c1ccccc1)c1ccncc1,normalised thallium flux (F/F0 slope),[1],0.00764 (inactive)
same,normalized thallium flux,[2],0.0138 (active)
same,normalized thallium flux,[3],0.0344 (inactive)
same,thallium flux rate (normalised fluorescence),[4],0.0141 (active)
same,thallium flux slope,[6],0.0155 (active)
C=CCn1c(=S)[nH]c2scc(-c3ccco3)c2c1=O,normalised thallium flux (F/F0 slope),[1],0.0122 (active)
same,normalized thallium flux,[2],0.0771 (active)
same,normalized thallium flux,[3],0.0916 (active)
same,thallium flux rate (normalised fluorescence),[4],0.0914 (active)
same,"raw Tl+ flux slope (below DMSO = inhibition, above = activation)",[5],0.0814 (active)
same,thallium flux slope,[6],0.0843 (active)
C(=N\n1cnnc1)/c1cccnc1,cell count,[7],581
same,inhibition,[7],0.9% (inactive)
same,inhibition of aggregation,[8],18.4% (inactive)
same,nuclei count,[8],76.7%
same,inhibition,[9],-64.9% (inactive)
same,nuclei count,[9],115%
same,z-score,[10]; measured here: cell density z-score,0.785
same,z-score,[10]; measured here: nuclear c-Myc green intensity z-score,-0.718
same,z-score,"[10]; measured here: nuclear pErk red intensity z-score, stronger effect = higher value",0.742
same,inhibition,[11],1.42% (inactive)
same,fluorescence slope,[12],-0.457 (inactive)
same,NADPH fluorescence slope,[13],-0.000114 (inactive)
same,fluorescence slope,[14],0.00428 (inactive)
same,outcome,[15],inactive
same,normalised thallium flux (F/F0 slope),[1],0.0086 (inactive)
same,normalized thallium flux,[2],0.00647 (inactive)
same,normalized thallium flux,[3],0.0321 (inactive)
same,thallium flux rate (normalised fluorescence),[4],0.0072 (inactive)
same,"raw Tl+ flux slope (below DMSO = inhibition, above = activation)",[5],0.021 (inactive)
same,thallium flux slope,[6],0.0101 (inactive)
same,inhibition,[16],0.59% (inactive)
same,inhibition,[17],-11.4% (inactive)
same,inhibition,[18],-7.31% (inactive)
O=C(CCC(=O)OCc1cccc(C(=O)Oc2ccccc2)c1)Nc1cccc2ccccc12,normalised thallium flux (F/F0 slope),[1],0.00618 (inactive)
same,normalized thallium flux,[2],0.00434 (inactive)
same,normalized thallium flux,[3],0.0284 (inactive)
same,thallium flux rate (normalised fluorescence),[4],0.00695 (inactive)
same,"raw Tl+ flux slope (below DMSO = inhibition, above = activation)",[5],0.0171 (inactive)
same,thallium flux slope,[6],0.00997 (inactive)
CSc1sc(C(=O)NNC(=O)c2ccc(Cl)cc2)c2c1C=CCC2,normalised thallium flux (F/F0 slope),[1],0.0166 (active)
same,normalized thallium flux,[2],0.0484 (active)
same,normalized thallium flux,[3],0.0343 (inactive)
same,thallium flux rate (normalised fluorescence),[4],0.0305 (active)
same,"raw Tl+ flux slope (below DMSO = inhibition, above = activation)",[5],0.0333 (active)
same,thallium flux slope,[6],0.0136 (active)
Brc1ccc(C2=CC(c3ccco3)n3ncnc3N2)cc1 (configuration not stated),normalised thallium flux (F/F0 slope),[1],0.00373 (active)
same,normalized thallium flux,[2],0.00178 (active)
same,normalized thallium flux,[3],0.0209 (active)
same,thallium flux rate (normalised fluorescence),[4],0.00407 (active)
same,"raw Tl+ flux slope (below DMSO = inhibition, above = activation)",[5],0.00899 (active)
same,thallium flux slope,[6],0.00724 (active)
CC/S(CC1CC1(Cl)Cl)=N\S(=O)(=O)c1ccc(C)cc1 (configuration not stated),normalised thallium flux (F/F0 slope),[1],0.0104 (inactive)
same,normalized thallium flux,[2],0.00604 (inactive)
same,normalized thallium flux,[3],0.0348 (inactive)
same,thallium flux rate (normalised fluorescence),[4],0.00744 (inactive)
same,"raw Tl+ flux slope (below DMSO = inhibition, above = activation)",[5],0.0213 (inactive)
same,thallium flux slope,[6],0.0107 (inactive)
CNC(=O)/C(=C\C=C\c1ccccc1)NC(=O)c1ccc([N+](=O)[O-])cc1,normalised thallium flux (F/F0 slope),[1],0.00733 (inactive)
same,normalized thallium flux,[2],0.00498 (inactive)
same,normalized thallium flux,[3],0.0219 (active)
same,thallium flux rate (normalised fluorescence),[4],0.00796 (inactive)
same,"raw Tl+ flux slope (below DMSO = inhibition, above = activation)",[5],0.0141 (active)
same,thallium flux slope,[6],0.0103 (inactive)
COc1ccc(C(=O)NC2(C(F)(F)F)NC(=O)N(CCCc3ccccc3)C2=O)c(OC)c1OC (configuration not stated),normalised thallium flux (F/F0 slope),[1],0.00692 (inactive)
same,normalized thallium flux,[2],0.00586 (inactive)
same,normalized thallium flux,[3],0.0307 (inactive)
same,thallium flux rate (normalised fluorescence),[4],0.00683 (inactive)
same,"raw Tl+ flux slope (below DMSO = inhibition, above = activation)",[5],0.0134 (active)
same,thallium flux slope,[6],0.0109 (inactive)
CCC(=O)NC(=Nc1nc2ccccc2s1)NC(=O)CC,normalised thallium flux (F/F0 slope),[1],0.00696 (inactive)
same,normalized thallium flux,[2],0.0683 (active)
same,normalized thallium flux,[3],0.0951 (active)
same,thallium flux rate (normalised fluorescence),[4],0.0894 (active)
same,"raw Tl+ flux slope (below DMSO = inhibition, above = activation)",[5],0.0811 (active)
same,thallium flux slope,[6],0.0859 (active)
CC(=O)NNC(=O)c1csc(Cc2c(Cl)sc3ccc(Cl)cc23)n1,normalised thallium flux (F/F0 slope),[1],0.00965 (inactive)
same,normalized thallium flux,[2],0.0419 (active)
same,normalized thallium flux,[3],0.0308 (inactive)
same,thallium flux rate (normalised fluorescence),[4],0.0146 (active)
same,thallium flux slope,[6],0.0112 (active)
COc1ccc(NC(=O)c2ccccc2[N+](=O)[O-])cc1OC,normalised thallium flux (F/F0 slope),[1],0.00704 (inactive)
same,normalized thallium flux,[2],0.00505 (inactive)
same,normalized thallium flux,[3],0.0299 (inactive)
same,thallium flux rate (normalised fluorescence),[4],0.00749 (inactive)
same,"raw Tl+ flux slope (below DMSO = inhibition, above = activation)",[5],0.0198 (inactive)
same,thallium flux slope,[6],0.0109 (inactive)
COc1ccc(CNC(=O)CCn2cccc2)cc1,normalised thallium flux (F/F0 slope),[1],0.0171 (inactive)
same,normalized thallium flux,[2],0.00443 (inactive)
same,normalized thallium flux,[3],0.0307 (inactive)
same,thallium flux rate (normalised fluorescence),[4],0.00777 (inactive)
same,"raw Tl+ flux slope (below DMSO = inhibition, above = activation)",[5],0.0168 (inactive)
same,thallium flux slope,[6],0.0101 (inactive)
S=c1[nH]nc(Nc2ccccc2)s1,normalised thallium flux (F/F0 slope),[1],0.00869 (inactive)
same,normalized thallium flux,[2],0.00545 (inactive)
same,normalized thallium flux,[3],0.026 (active)
same,thallium flux rate (normalised fluorescence),[4],0.00742 (inactive)
same,"raw Tl+ flux slope (below DMSO = inhibition, above = activation)",[5],0.0108 (active)
same,thallium flux slope,[6],0.00974 (inactive)
CCCOC(=O)CC1C(=O)NCCN1Cc1ccc(F)cc1 (configuration not stated),normalised thallium flux (F/F0 slope),[1],0.00813 (inactive)
same,normalized thallium flux,[2],0.00582 (inactive)
same,normalized thallium flux,[3],0.0278 (inactive)
same,thallium flux rate (normalised fluorescence),[4],0.0066 (inactive)
same,"raw Tl+ flux slope (below DMSO = inhibition, above = activation)",[5],0.019 (inactive)
same,thallium flux slope,[6],0.00872 (inactive)
O=C(Nc1nc2c(F)cc(F)cc2s1)C1COc2ccccc2O1 (configuration not stated),normalised thallium flux (F/F0 slope),[1],0.017 (active)
same,normalized thallium flux,[2],0.0963 (active)
same,normalized thallium flux,[3],0.0398 (inactive)
same,thallium flux rate (normalised fluorescence),[4],0.0378 (active)
same,"raw Tl+ flux slope (below DMSO = inhibition, above = activation)",[5],0.0383 (active)
same,thallium flux slope,[6],0.0155 (active)
